Screening results (PubChem BioAssay)
CHO-K1 Ca ag: M1 agonist counterscreen hit in parental CHO-K1 cells. AID 602248. Fluo-8 calcium fluorescence; scaled to maximal ATP response, vehicle zero. actives 0.48% (n = 360,000). activation, % at 3 µM; in the data active = activation above about 15%;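 note: untransfected CHO-K1 host cells lacking M1 receptor as counterscreen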
M1 PAM: positive allosteric modulators of human M1 muscarinic receptor; CHO-K1 hM1, Fluo-8 calcium fluorescence, ACh EC20; 0% = ACh EC20, 100% = maximal ACh; actives 0.088% (n = 360,000); P11229; activation, % at 3 µM; in the data active = activation above about 19%, passing the limit was not always enough
Target sequence (P11229 whole entry, looked up): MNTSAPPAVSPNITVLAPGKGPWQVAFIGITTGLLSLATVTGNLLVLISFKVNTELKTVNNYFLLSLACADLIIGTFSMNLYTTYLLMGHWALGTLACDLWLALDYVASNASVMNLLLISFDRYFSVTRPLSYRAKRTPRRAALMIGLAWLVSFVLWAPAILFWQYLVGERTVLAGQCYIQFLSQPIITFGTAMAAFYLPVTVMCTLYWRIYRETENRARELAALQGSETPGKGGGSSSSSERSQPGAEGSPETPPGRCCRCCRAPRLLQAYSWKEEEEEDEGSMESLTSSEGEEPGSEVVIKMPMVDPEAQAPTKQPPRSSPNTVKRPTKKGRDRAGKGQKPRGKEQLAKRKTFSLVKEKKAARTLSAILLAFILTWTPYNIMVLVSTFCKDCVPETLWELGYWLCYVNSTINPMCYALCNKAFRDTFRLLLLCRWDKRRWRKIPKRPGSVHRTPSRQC
CHO-K1 Ca antag: counter-screen for M1 antagonists: effect in parental CHO-K1 cells; actives 0.6% (n = 360,000); inhibition, % at 3 µM; ATP-induced calcium, Fluo-8 fluorescence;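 active = inhibition above a per-plate cutoff, the plate's mean sample inhibition plus 3 SD, cut at about 24% in these data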
CHRM1 agonist: human M1 muscarinic receptor agonism. P11229. CHO-K1 hM1, Fluo-8 calcium fluorescence, agonist mode; 0% DMSO, 100% acetylcholine EC100. activation, % at 3 µM. actives 0.33% (n = 360,000). AID 588814;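 active = activation above the run's mean compound activation plus 3 SD, cut at about 16% in these data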;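 note: peak over basal fluorescence ratio within a 140 s kinetic read after compound addition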
CHO-K1 Ca PAM: counter-screen for M1 PAMs: effect in parental CHO-K1 cells; actives 0.02% (n = 360,000); ATP EC20, Fluo-8 calcium fluorescence; 0% at ATP EC20, 100% at ATP max; activation, % at 3 µM;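 active = activation above the run cutoff, the mean activation of all test compounds plus 3 SD, cut at about 40% in these data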;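 note: peak over basal fluorescence ratio in a 140 s read after ATP addition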
M1 antag: human CHRM1 antagonism; P11229; CHO-K1 hM1, Fluo-8 calcium fluorescence, ACh EC80 antagonist; inhibition, % at 3 µM; actives 1.3% (n = 360,000); AID 588852;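 active = percent inhibition above its own plate's cutoff, namely the mean of that plate's compound wells plus 3 SD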;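 note: peak over basal fluorescence ratio during 140 s after agonist addition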
A number is an active result; . = inactive; / = not tested or not shown. Hits are enriched below; roughly 2.3% of the tested compounds scored in any of these assays.

SMILES	CHO-K1 Ca ag	M1 PAM	CHO-K1 Ca antag	CHRM1 agonist	CHO-K1 Ca PAM	M1 antag
COc1ccc(C(=O)c2cn[nH]c2-c2cc(C)ccc2O)cc1	.	.	.	.	.	.
Cc1ccc(NC(=O)[C@@H]2CCCN2C(=O)c2cccs2)cc1S(=O)(=O)N1CCCCC1	.	.	.	.	.	.
Cc1ccc(C2CC(=O)c3cnc(N4CCN(c5ccccc5)CC4)nc3C2)cc1 (stereo not drawn)	.	.	.	.	.	.
CC(C)CCN1CCN(CC(c2ccccc2)c2ccccc2)CC1CCO (stereo not drawn)	.	.	.	.	.	35
COc1nc(-c2ccccc2)ccc1-c1noc(C)n1	.	.	27.6	.	.	.
COc1cc2c(cc1OC)C(c1ccc([N+](=O)[O-])cc1)N(C(C)=O)CC2 (stereo not drawn)	16	.	.	.	.	.
Cc1cc(C)n(-c2nc3c(c(=O)[nH]c(=O)n3C)n2Cc2ccccc2)n1	.	.	25.1	.	.	.
Cc1cc(C)n(S(=O)(=O)c2ccc(C(C)(C)C)cc2)n1	.	.	.	.	.	55
COc1cc(Cl)ccc1OCc1cc(C(=O)N2CCN(C)C(=O)[C@@H]2C)no1	.	.	.	.	.	.
CCOc1ccc(S(=O)(=O)NCCSCc2ccco2)cc1	.	.	.	.	.	.
Cc1cc(S(=O)(=O)N2CCN(c3ccccc3F)CC2)ccc1-n1cnnn1	17.6	.	.	.	.	.
O=C(O)CCC(=O)Nc1ccc(S(=O)(=O)N2CCCC2)cc1	.	.	24.6	.	.	.
O=C(O)c1cccc(-c2csc(C(O)c3cccc(Cl)c3)n2)c1 (stereo not drawn)	.	.	.	.	.	.
COc1ccc(C(N)c2csc(Nc3nncc4ccccc34)n2)cc1 (stereo not drawn)	.	.	.	.	.	.
COc1nccnc1NS(=O)(=O)c1ccc(NC(=O)c2ccc(F)cc2)cc1	.	29	.	.	.	.
C[C@H]1CN([C@@H](C)CO)C(=O)CCCn2nncc2CO[C@H]1CN(C)C(=O)C1CCCCC1	.	.	.	.	.	.
Cc1noc(C)c1NC(=O)N(C)C[C@@H]1Oc2ncc(Br)cc2C(=O)N([C@@H](C)CO)C[C@H]1C	.	.	.	.	.	.
COc1ccc(C(=O)c2cn[nH]c2-c2cc(Cl)ccc2O)cc1	.	.	24	.	.	.
Cc1cc(OCc2cc(C(=O)N3CCN(C)C(=O)[C@@H]3C)no2)cc(C)c1Cl	.	.	.	.	.	38
O=C(NCCCN1CCOCC1)c1ccc2c(c1)N(Cc1c(F)cccc1Cl)C(=O)CS2	.	.	.	.	.	100
Cc1ccc(/C=N/Nc2nc(C)cc(C)n2)cc1	.	.	.	.	.	.
O=S(=O)(Nc1ccc(S(=O)(=O)N2CCCC2)cc1)c1ccc(F)cc1	.	.	.	.	.	.
CCc1ccc(N2CC(C(=O)N3CCN(S(=O)(=O)c4cccc(F)c4)CC3)CC2=O)cc1 (stereo not drawn)	.	.	.	.	.	.
CC1CCN(S(=O)(=O)c2ccc(Oc3ccc([N+](=O)[O-])cc3)cc2)CC1	.	.	.	.	.	30
COC(=O)C1CCN(C(=O)C(C)Oc2ccc(Cl)cc2Cl)CC1 (stereo not drawn)	.	.	.	.	.	.
SMILES	CHO-K1 Ca ag	M1 PAM	CHO-K1 Ca antag	CHRM1 agonist	CHO-K1 Ca PAM	M1 antag
C=CCN(CC(O)c1cccc([N+](=O)[O-])c1)C(C)CCc1ccccc1 (stereo not drawn)	.	.	.	.	.	39.0
Nc1nc(N)c2c(ccc3c2ccn3Cc2cccc([N+](=O)[O-])c2)n1	.	.	.	.	.	43
CN(C)CCCC1(O)c2ccccc2C=Cc2ccccc21	.	.	.	.	.	73
O=C(CN1C(=O)CSc2ccc(S(=O)(=O)N3CCOCC3)cc21)NCCCN1CCCCC1	.	.	.	.	.	38
COC(=O)c1ccc(CSc2ncnc3c2oc2ccccc23)o1	.	.	.	.	.	.
CCCCCCCCC(c1nc2ccccc2[nH]1)N1CCN=C1c1cc2ccccc2[nH]1 (stereo not drawn)	.	.	.	.	.	.
O=[N+]([O-])c1ccc(CN2CCCCCC2)cc1	.	.	.	.	.	.
COc1ccc(C(=O)C2CCCN(Cc3ccc(C#CCCO)cc3)C2)cc1F (stereo not drawn)	.	.	.	.	.	58
CC/C(=N\NC(=O)CSCc1ccccc1Cl)c1ccc2c(c1)OCCO2	.	.	.	.	.	.
CCCCN(C=O)c1c(CC)nc2ccc(C(=O)NCCc3ccccn3)cn12	.	.	.	.	.	.
COc1cccc(CN(C)C(=O)c2cccc(S(=O)(=O)NCc3ccccc3)c2)c1OC	.	.	.	.	.	.
CCN(CC)S(=O)(=O)c1cc(NC(=O)CNc2cccc(S(=O)(=O)N3CCCC3)c2)ccc1C	.	.	.	.	.	29.0
CCN1/C(=C/c2ccc3cc(C)ccc3[n+]2CC)Sc2ccccc21	36.0	.	57.9	46.6	.	66.3
Nc1nc2cc3c(cc2cc1C(=O)NCc1ccc(F)cc1)OCO3	.	/	.	/	.	/
O=C1CN(CC(=O)Nc2ccc(Cl)cc2)CCN1	.	.	.	.	.	.
COc1ccc(C2c3[nH]c4ccccc4c3CCN2C(=O)c2cn3ccccc3n2)c(F)c1 (stereo not drawn)	.	.	27.4	.	.	.
CC(C)[C@H](NC(=O)[C@H](CCCN=C(N)N)NC(=O)NC(Cc1ccccc1)C(=O)O)C(=O)NC(C=O)CCCN=C(N)N (stereo partly drawn)	.	.	27	.	.	.
Cc1ccc(OCCCCN2CCCCC2)c(C)c1	.	.	.	.	.	.
CSc1ccc(CN2CCC(CO)(Cc3ccc(Cl)cc3)CC2)cc1	.	.	.	.	.	56
CCCn1c(SCC(=O)Nc2ccc(S(=O)(=O)N3CCOCC3)cc2)n[nH]c1=O	.	.	.	.	.	.
CC(C)NC(=O)CN1CCN(C(c2cc3ccccc3o2)c2nnnn2C(C)(C)C)CC1 (stereo not drawn)	.	/	.	/	.	/
CN(C)c1ccc(/C=C/c2nc3ccccc3c(=O)n2CCO)cc1	.	.	.	30	.	.
COc1ccccc1C(CNC(=O)c1ccc(NS(=O)(=O)c2ccc(F)c(C)c2)cc1)N(C)C (stereo not drawn)	.	.	.	27.8	.	.
CSc1ncccc1C(=O)OCC(=O)N(C)Cc1ccc(C)cc1	.	.	.	.	.	.
O=C(O)c1cccc(NC(=O)c2cccc(S(=O)(=O)N3CCc4ccccc43)c2)c1	.	.	.	.	.	.
COc1cc(/C=C/C(=O)OCC(=O)Nc2ccc3[nH]c(=O)[nH]c3c2)ccc1OC(F)F	.	.	.	.	.	.
CC1(C#CC[N+]2(C)CCCCC2)CCC2C(O1)c1ccccc1OC2(C)C (stereo not drawn)	.	.	.	103	.	82
